PubChem BioAssay (NCI)
This is part of a sample that, as a whole, favours compounds with a hit. Of some 83,000 tested, about 20% had one in any assay.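 Single-concentration screen, 48 h exposure, 96-well plates. Endpoint: percent growth. Below 10 = active.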 Active and inactive are the calls of the source.

What was measured:
Assay in all cases: NCI-60 one-dose screen, 48 h (100 = growth as untreated, 0 = no growth, -100 = all killed)
Details in all cases: 10 µM
OVCAR-8 ovarian = system: OVCAR-8 ovarian
OVCAR-5 ovarian = system: OVCAR-5 ovarian
OVCAR-4 ovarian = system: OVCAR-4 ovarian
SK-OV-3 ovarian = system: SK-OV-3 ovarian
IGROV1 ovarian = system: IGROV1 ovarian
OVCAR-3 ovarian = system: OVCAR-3 ovarian
HS 578T breast = system: HS 578T breast
NCI/ADR-RES ovarian = system: NCI/ADR-RES ovarian
T-47D breast = system: T-47D breast

Measured: growth

CC(C)=CCc1ccc(O)c(=O)cc1C(C)C
inactive: OVCAR-8 ovarian 12.4% | OVCAR-5 ovarian 52.4% | OVCAR-4 ovarian 31.2% | SK-OV-3 ovarian 18.5% | OVCAR-3 ovarian 43.4% | HS 578T breast 72.7% | T-47D breast 20.4%
active: IGROV1 ovarian 1.88% | NCI/ADR-RES ovarian 1.61%

N#Cc1cc(-c2cc3ccccc3o2)oc1N
active: IGROV1 ovarian 7.67% | HS 578T breast -37.9%
inactive: OVCAR-5 ovarian 20.9% | OVCAR-4 ovarian 20.5% | SK-OV-3 ovarian 17.3% | NCI/ADR-RES ovarian 11.1% | T-47D breast 27.9%

CCOC(=O)C(NC(=O)C(Cl)Cl)C(O)c1ccccc1 (centres undefined)
inactive: OVCAR-8 ovarian 102% | OVCAR-5 ovarian 102% | OVCAR-4 ovarian 110% | SK-OV-3 ovarian 116% | IGROV1 ovarian 77.7% | OVCAR-3 ovarian 109% | HS 578T breast 120% | NCI/ADR-RES ovarian 108% | T-47D breast 107%

COc1ccc(-n2c(SCc3cc(OC)c(OC)c(OC)c3)nc3ccc(C)cc3c2=O)cc1
inactive: OVCAR-8 ovarian 84.2% | OVCAR-5 ovarian 80.6% | OVCAR-4 ovarian 67.2% | SK-OV-3 ovarian 73.8% | IGROV1 ovarian 62% | OVCAR-3 ovarian 59.9% | HS 578T breast 77.7% | NCI/ADR-RES ovarian 45.8% | T-47D breast 67.8%
